Screening results deposited in PubChem by several laboratories.
Sampled rows, rich in hits. Any-hit rate of the full collection: about 1.6%.
MEX-5 binding = C. elegans MEX-5 TCR-2 RNA binding activity; activity score (negative = inhibition of binding), % at 10 µM; actives 0.38% (n = 300,000); AID 1832; Q9XUB2; MEX-5/FITC-TCR2 RNA binding, fluorescence polarization; active compounds read low;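 active means inhibition past about -25% in most replicates, and total fluorescence under double the plate's negative control median, limit read from the data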;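 further: 0% = DMSO and -100% = 5 µM competing unlabeled TCR2 RNA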
PREPL inh = inhibitors of human prolyl oligopeptidase-like enzyme PREPL. inhibition, % at 5.96 µM. AID 2751. actives 0.68% (n = 320,000). recombinant PREPL, fluorescence polarization activity-based probe; in the data active means inhibition above about 43%;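 further: 0% = enzyme with DMSO and 100% = wells lacking enzyme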
Fam108B inh = counter-screen for RBBP9 inhibitors: inhibitors of mouse Fam108B. recombinant Fam108B, FP-Rh probe fluorescence polarization. inhibition, % at 9.51 µM. AID 1947. actives 0.33% (n = 300,000);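 active means inhibition above the screen mean inhibition plus 3 SD, computed separately per campaign, cut at about 18% in these data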;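 further: inhibitors lower polarization as less probe binds the enzyme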
LYPLA2 inh = counter-screen for PME1 inhibitors: inhibitors of human LYPLA2; AID 2177; inhibition, % at 5.9 µM; recombinant LYPLA2, FP-Rh probe fluorescence polarization; actives 0.38% (n = 320,000);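 active means inhibition above the screen-wide mean plus 3 SD, limit set per campaign, cut at about 26% in these data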;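 further: 0% = LYPLA2 with DMSO and 100% = wells lacking LYPLA2 enzyme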
Target sequence (O95372 whole entry, looked up): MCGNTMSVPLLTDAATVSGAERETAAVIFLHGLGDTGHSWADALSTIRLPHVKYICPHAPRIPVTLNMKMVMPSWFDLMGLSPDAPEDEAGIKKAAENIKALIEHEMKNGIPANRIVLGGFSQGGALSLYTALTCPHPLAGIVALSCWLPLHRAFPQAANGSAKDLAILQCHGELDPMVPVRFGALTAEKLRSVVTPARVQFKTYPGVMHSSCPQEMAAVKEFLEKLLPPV
PME-1 primary = blocks human protein phosphatase methylesterase 1 | Q9Y570 | recombinant PME-1, FP-Rh probe fluorescence polarization | inhibition, % at 5.9 µM | actives 0.53% (n = 320,000) | AID 2130;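 active means inhibition above the campaign mean of all compounds plus 3 SD, cut at about 26% in these data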;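 further: competitive labeling of PME-1 active site by serine hydrolase directed probe; 0% = PME-1 with DMSO and 100% = wells lacking PME-1 enzyme; inhibitors block probe labeling so polarization falls and inhibition rises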
LYPLA1 counter = LYPLA1 (human) inhibition in PME1 counter-screen. inhibition, % at 5.9 µM. recombinant LYPLA1, FP-Rh probe fluorescence polarization. actives 0.16% (n = 320,000). O75608. AID 2174;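 active means inhibition above the mean of all tested compounds plus 3 SD, set per campaign, cut at about 14% in these data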;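 further: inhibitors block serine hydrolase probe labeling of LYPLA1 so polarization falls; 0% = enzyme with DMSO and 100% = wells lacking LYPLA1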
Target sequence (O75608 whole entry, looked up): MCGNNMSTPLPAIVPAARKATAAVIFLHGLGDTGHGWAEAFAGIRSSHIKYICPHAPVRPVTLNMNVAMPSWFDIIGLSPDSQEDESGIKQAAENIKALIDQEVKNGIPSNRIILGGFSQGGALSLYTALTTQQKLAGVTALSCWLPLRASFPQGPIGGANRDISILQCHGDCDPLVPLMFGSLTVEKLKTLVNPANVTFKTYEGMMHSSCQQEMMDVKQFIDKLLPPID
Active calls of the source: *; / = not tested or not shown.

SMILES	MEX-5 binding	PREPL inh	Fam108B inh	LYPLA2 inh	PME-1 primary	LYPLA1 counter
O=C(O)C1Nc2c(cccc2C(F)(F)F)C2C=CCC12 (stereo not drawn)	-29*	/	/	/	/	/
CC(C)Oc1ccc(S(=O)(=O)N2CCCCC2)cc1NC(=O)CN1C(=O)NC(C)(c2ccccc2)C1=O (stereo not drawn)	-1	3	1	5	39*	1
CCc1ccc(Oc2cc(Cl)nc(N)n2)cc1	-1	0	2	3	3	-1
CC(C)(C)n1nnnc1C(c1cccs1)N(Cc1ccccc1)Cc1ccco1 (stereo not drawn)	1	-2	-4	9	-1	3
CNC[C@@H]1Oc2ccc(NC(=O)Nc3ccccc3)cc2C(=O)N([C@@H](C)CO)C[C@H]1C	/	4	/	/	/	/
O=C1Nc2cc(Cl)cnc2N2CCCC12 (stereo not drawn)	-37*	28	-1	1	5	-1
CCOC(=O)c1cc(NC(=O)Nc2nc3ccccc3s2)c(C)nc1C	-1	-1	-3	-2	-2	-5
c1ccc(-c2cn3nc4c(nc3n2)CCCC4)cc1	-37*	10	-5	4	1	-1
COc1ccc(CCNCC(O)COc2ccc(OC)cc2C(C)(C)C)cc1 (stereo not drawn)	-3	3	-3	-6	-4	-2
COC(=O)c1ccc(CN2CCc3ccc(NC(=O)c4ccncc4)cc3C2)cc1	0	2	-1	6	-3	1
N#CC(C(=O)NC1CCCCC1)c1nc2ccccc2nc1N1CCN(c2ccc(F)cc2)CC1 (stereo not drawn)	-76*	/	/	/	/	/
CC(=O)c1ccc2c(c1)N(CCCN1CCC(CCO)CC1)c1ccccc1S2	/	40	2	4	5	0
Cc1ccc(C(=O)CC2(O)C(=O)N(Cc3ccc4c(c3)OCO4)c3ccccc32)cc1 (stereo not drawn)	1	-12	-5	-2	6	-2
Cc1cc(C)c2[nH]c(O)c(N=NC3=NC(=O)CS3)c2c1	1	13	5	-2	28*	3
CC1=C(C#N)C(=O)NC(=O)/C1=C/c1ccc(-c2ccc(S(N)(=O)=O)cc2)o1	-33*	-1	5	-1	0	-5
CCCCC1=CC2=C(c3ccco3)C(=O)C(C)(OC(=O)c3ccc(OC)cc3)C(=O)C2=CN1C1CC1 (stereo not drawn)	-59*	19	4	-1	3	0
COC(=O)/C=C1\C(=O)N(c2nc3ccccc3s2)C(=S)N1c1ccc(F)cc1	-30*	18	-5	-5	-5	-3
CCCCN(CCCC)Cc1ccc(C(=O)NNC(=O)Nc2ccc(Cl)cc2)o1	-1	4	0	-2	-3	-2
CC(=O)Nc1cccc(NC(=O)c2cc([N+](=O)[O-])ccc2N2CCCCC2)c1	/	8	/	-7	5	-5
COc1ccc2cc(/C(C)=N/NC(=S)Nc3cc(S(=O)(=O)N4CCOCC4)ccc3N3CCOCC3)ccc2c1	3	7	-6	-7	-6	-6
N#C/C(=C\c1ccncc1)c1nc2ccccc2[nH]1	-1	/	/	/	/	/
COc1ccc(NC(=O)c2nc[nH]c2C(=O)N2CCN(C(=O)OC(C)(C)C)CC2)cc1	5	2	3	-2	6	-1
COc1ccccc1-c1nnc(Nc2nc3c(OC)cccc3s2)o1	/	10	8	-2	31*	1
COc1ccc(CN(C)CC(=O)c2c(N)n(Cc3ccccc3)c(=O)n(C)c2=O)c(OC)c1	-1	47*	0	1	-3	0
C/C(=N\Nc1nc2ccccc2[nH]1)c1ccccn1	-12	17	-3	5	5	0
SMILES	MEX-5 binding	PREPL inh	Fam108B inh	LYPLA2 inh	PME-1 primary	LYPLA1 counter
CCc1ccc(NC(=O)COC(=O)/C(=C/c2ccccc2OC)c2ccccc2)cc1	-2	1	-19	-22	-20	-13
Cc1ccc(NC(=O)CN(C)CC(=O)Nc2ccc(N3CCOCC3)cc2)c(C)c1	-1	54*	2	-1	-6	-2
N#CC1=C(N)C(C#N)(C#N)C(c2ccncc2)C2CN(C(=O)OCc3ccccc3)CC=C12 (stereo not drawn)	0	27	1	13	31*	6
COc1ccc(NC(=O)CN2C(=O)COc3ccc(C)cc32)cc1	1	-7	0	-2	2	-1
CCN(CC)c1ccc(/C=C/c2nc3ccccc3s2)cc1	-32*	-3	0	0	7	0
N#CC(C#N)=Cc1ccc(-c2ccc(S(=O)(=O)N=C(N)N)cc2)o1	-38*	-7	-3	-22	-19	-16
Cc1cc([N+](=O)[O-])ccc1NC(=O)C(C)NC1CCCCC1 (stereo not drawn)	0	8	-1	4	3	10
COc1ccc(-c2nnc(-c3cc4c(ccc5ccccc54)oc3=O)o2)cc1	-42*	19	-1	-2	-44	-9
CCOc1ccccc1NC(=O)CC1Nc2cc(C)c(C)cc2NC1=O (stereo not drawn)	1	9	6	-5	35*	-3
Cc1ccc2nc(CSc3nc(C)cc(C)c3C#N)[nH]c2c1	3	58*	7	-7	10	2
Cc1cccc(C)c1NC(=O)C(Cl)=C(Cl)Cl	-1	4	-1	3	12	4
COc1ccc(OCCn2cc(/C=N/NC(=O)c3ccncc3)c3ccccc32)cc1	-3	35	9	39*	32*	-7
O=C1CCC/C1=c1\s/c(=C\c2cccnc2)c(=O)n1-c1ccccc1	-26*	13	0	3	3	-1
O=C(CSc1nc2ccccc2o1)Nc1ccc(N2CCOCC2)cc1	0	44*	-1	2	-4	1
CC1CCN(S(=O)(=O)c2ccc(N/N=C(/C#N)C(N)=O)cc2)CC1	0	12	9	8	2	-1
O=c1cc(N2CCCCC2)c(-c2ccccc2)nn1Cc1c(Cl)cccc1Cl	0	6	-3	2	30*	-4
O=C(CNC(=O)/C=C/c1ccco1)N=Nc1c(O)[nH]c2ccccc12	-29*	8	4	4	8	-4
COc1ccc(S(=O)(=O)N(C)C)cc1NC(=O)Cc1c[nH]c2ccccc12	4	2	-8	1	78*	-5
COc1cc(/C=N/Nc2nc3ccccc3s2)ccc1OC(=O)c1ccccc1F	2	33	3	5	18	-12
CC1C(=O)NN=C1C(=O)N/N=C\c1ccc(O)cc1O (stereo not drawn)	-62*	-5	4	-5	-4	0
COc1ccc(Cn2c(C3CC3)nc3ccc(NC(=O)C4CC4)cc3c2=O)cc1	2	4	-3	3	-6	-3
COc1c(O)cccc1[C@H](O)C1CCN(CCc2ccc(F)cc2)CC1	-39*	-4	4	5	0	1
Cc1cc(C(=O)N/N=C/c2ccc(-c3cccc(Cl)c3Cl)o2)n[nH]1	-38*	5	-10	-12	-12	-7
